Measured values reported in PubChem BioAssay (EPA / NIEHS).
Active and inactive are the calls of the source. How the source made its calls: active means hit-call score of the fitted dose curve at least 0.9, where 1 is the maximum; inactive means score below 0.9.

Experiments:
[1] = read-out: Interleukin 17F (IL17F), IL17F (gene 112744); test: BSK_BT_xIL17F: BioMAP Diversity Plus: BT Assay for Interleukin 17F (IL17F) Biomarker Activity (AID 2284243); conditions: primary human B cells with PBMC
In short: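 Human PBMC co-cultured with B cells, compound exposure 24 h; secreted IL-17F quantified by Luminex xMAP, referenced to DMSO control. PBMC viability measured in parallel by Alamar Blue reduction.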

[2] = read-out: Actin alpha 1 (ACTA1), ACTA1 (gene 58); test: BSK_MyoF_ACTA1: BioMAP Diversity Plus: MyoF Assay for Actin alpha 1 (ACTA1) Biomarker Activity (AID 2284244); conditions: primary human lung fibroblasts
In short: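 Cells were exposed to chemical for 24 h before a-SMA levels were quantified by ELISA in human lung fibroblasts. Increases were fitted against DMSO as negative control; parallel SRB staining (0.1% after 10% TCA fixation, 560 nm) assessed cytotoxicity.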

[3] = read-out: Interleukin 2 (IL2), IL2 (gene 3558); test: BSK_BT_xIL2: BioMAP Diversity Plus: BT Assay for Interleukin 2 (IL2) Biomarker Activity (AID 2284245); conditions: primary human B cells with PBMC
In short: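 The BT system combines human B cells with peripheral blood mononuclear cells. Twenty-four hours after chemical dosing, secreted IL-2 was measured with xMAP bead technology, and responses were analyzed as increases over DMSO controls.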

[4] = read-out: Basic fibroblast growth factor (bFGF), FGF2 (gene 2247); test: BSK_MyoF_bFGF: BioMAP Diversity Plus: MyoF Assay for Basic fibroblast growth factor (bFGF) Biomarker Activity (AID 2284246); conditions: primary human lung fibroblasts
Experimental: (§1) BSK_MyoF is a cell-based, multiplexed-readout assay that uses lung fibroblasts, a human […] primary cell, with measurements taken at 24 hours after chemical dosing in a microplate: 96-well plate.BSK_MyoF_bFGF is an assay component measured in the BSK_MyoF assay. It measures bFGF antibody related to regulation of gene expression using ELISA technology.Data from the assay component BSK_MyoF_bFGF was analyzed at the endpoint, BSK_MyoF_bFGF, in the positive analysis fitting direction relative to DMSO as the negative control and baseline of activity. Using a type of binding reporter, gain or loss-of-signal activity can be used to understand protein changes. To generalize the intended target to other relatable targets, this assay endpoint is annotated to the 'growth factor' intended target family, where the subfamily is 'basic fibroblast growth factor '.
(§2) The levels of cell surface (or secreted, indicated by the prefix "s") biomarker endpoints were measured by ELISA. Overt cytotoxicity to cells in confluent adherent cultures (all systems other than the BT system) was assessed by measuring total protein levels using sulforhodamine B (SRB) staining in parallel cultures at the time of biomarker measurements, indicated as SRB endpoints. For proliferation assays for adherent cell types, individual cell types are cultured at sub-confluence and relative cell numbers quantified by SRB staining at time points optimized for each system (48 h: 3C and CASM3C systems; 72 h: BT and HDF3CGF systems; 96 h: SAg system). SRB was performed by staining cells with 0.1% SRB after fixation with 10% TCA and reading wells at 560 nm.Viability and proliferation of PBMC (T cells) was quantified by Alamar Blue reduction for the SAg and BT systems. […] Then, Alamar Blue (20 uL/well) (Invitrogen, Cat DAL1100) was added for 6 h, and the plates were read with a fluorescence microplate reader at 546/580 nm (excitation/emission). […] Plates were read after 6 h.

[5] = read-out: Collagen IV, COL4A1 (gene 1282); test: BSK_MyoF_CollagenIV: BioMAP Diversity Plus: MyoF Assay for Collagen IV Biomarker Activity (AID 2284247); conditions: primary human lung fibroblasts
Experimental: as §1, with “plate.BSK_MyoF_CollagenIV” for “plate.BSK_MyoF_bFGF”, “Collagen IV” for “bFGF”, “BSK_MyoF_CollagenIV” for “BSK_MyoF_bFGF”, “BSK_MyoF_CollagenIV,” for “BSK_MyoF_bFGF,”, “'cell adhesion molecules'” for “'growth factor'”, “'collagen'.” for “'basic fibroblast growth factor '.”
as §2

[6] = read-out: Plasminogen activator inhibitor-1 (PAI1), SERPINE1 (gene 5054); test: BSK_MyoF_PAI1: BioMAP Diversity Plus: MyoF Assay for Plasminogen activator inhibitor-1 (PAI1) Biomarker Activity (AID 2284256); conditions: primary human lung fibroblasts
In short: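 Primary human lung fibroblasts treated with chemical for 24 h; PAI-1 levels quantified by ELISA relative to DMSO. Cytotoxicity was assessed in parallel cultures by SRB total-protein staining (0.1% SRB after 10% TCA fixation, 560 nm).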

[7] = read-out: Interleukin-8 (IL8), CXCL8 (gene 3576); test: BSK_MyoF_IL8: BioMAP Diversity Plus: MyoF Assay for Interleukin-8 (IL8) Biomarker Activity (AID 2284261); conditions: primary human lung fibroblasts
In short: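 Human lung fibroblast (MyoF system) cultures dosed for 24 h, then IL-8 measured by ELISA. Response taken relative to DMSO; parallel SRB total-protein staining for cytotoxicity.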

Decorin, DCN (gene 1634) = test: BSK_MyoF_Decorin: BioMAP Diversity Plus: MyoF Assay for Decorin Biomarker Activity (AID 2284265); conditions: primary human lung fibroblasts
Experimental: as §1, with “plate.BSK_MyoF_Decorin” for “plate.BSK_MyoF_bFGF”, “Decorin” for “bFGF”, “BSK_MyoF_Decorin” for “BSK_MyoF_bFGF”, “BSK_MyoF_Decorin,” for “BSK_MyoF_bFGF,”, “'cell adhesion molecules'” for “'growth factor'”, “'decorin'.” for “'basic fibroblast growth factor '.”
as §2

[8] = BSK_MyoF_SRB: Viability Assessment in the BioMAP Diversity Plus: MyoF Assay (AID 2284267); conditions: primary human lung fibroblasts;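 further: total protein by SRB absorbance in parallel cultures as cytotoxicity measure; cells assessed 24 h after compound addition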
In short: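 Confluent human lung fibroblasts were exposed to test chemicals for 24 h. Parallel wells were then fixed in 10% TCA, stained with 0.1% sulforhodamine B and measured at 560 nm. DMSO served as baseline for curve fitting.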

[9] = read-out: Matrix Metallopeptidase 1 (MMP1), MMP1 (gene 4312); test: BSK_MyoF_MMP1: BioMAP Diversity Plus: MyoF Assay for Matrix Metallopeptidase 1 (MMP1) Biomarker Activity (AID 2284268); conditions: primary human lung fibroblasts
Experimental: as §1, with “plate.BSK_MyoF_MMP1” for “plate.BSK_MyoF_bFGF”, “[…]” for “bFGF”, “BSK_MyoF_MMP1” for “BSK_MyoF_bFGF”, “BSK_MyoF_MMP1,” for “BSK_MyoF_bFGF,”, “'protease'” for “'growth factor'”, “'matrix metalloproteinase'.” for “'basic fibroblast growth factor '.”
as §2

Measured: AC50

CCC(C)OC(=O)N1CCCCC1CCO (stereo not given)
inactive: all assays above

COCCO
inactive: all assays above

N#CSCSc1nc2ccccc2s1
active: [1] 4.93 µM | [2] 4.21 µM | [3] 5.16 µM | [4] 10.6 µM | [5] 6.4 µM | [6] 7.79 µM | [7] 11.2 µM | Decorin, DCN (gene 1634) 5.27 µM | [8] 5.55 µM | [9] 3.63 µM
